From PubChem BioAssay (NCI)
About 83,000 compounds went through this panel and 20% of them were active in at least one assay; those are over-represented in the sample as a whole.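 48-hour exposure, single concentration, 96-well plates; percent growth endpoint where 0 means no net growth. Active: below 10.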 A number with no mark means an inactive call. The source made the active and inactive calls.

Legend:
Experiment in all cases: NCI-60 one-dose screen, 48 h (100 = growth as untreated, 0 = no growth, -100 = all killed)
HCT-15 colon = settings: 10 µM unless noted
HT29 colon = settings: 10 µM unless noted
SNB-19 CNS = settings: 10 µM unless noted
PC-3 prostate = settings: 10 µM unless noted
SK-MEL-5 melanoma = settings: 10 µM unless noted
UACC-62 melanoma = settings: 10 µM unless noted
LOX IMVI melanoma = settings: 10 µM unless noted
SK-MEL-28 melanoma = settings: 10 µM unless noted
SK-MEL-2 melanoma = settings: 10 µM unless noted
EKVX NSCLC = settings: 10 µM unless noted
SN12C renal = settings: 10 µM unless noted
UO-31 renal = settings: 10 µM unless noted
TK-10 renal = settings: 10 µM unless noted
ACHN renal = settings: 10 µM unless noted
A498 renal = settings: 10 µM unless noted
CCRF-CEM leukemia = settings: 10 µM unless noted
MOLT-4 leukemia = settings: 10 µM unless noted
U251 CNS = settings: 10 µM unless noted
CAKI-1 renal = settings: 10 µM

| Compound | growth (HCT-15 colon) | growth (HT29 colon) | growth (SNB-19 CNS) | growth (PC-3 prostate) | growth (SK-MEL-5 melanoma) | growth (UACC-62 melanoma) | growth (LOX IMVI melanoma) | growth (SK-MEL-28 melanoma) | growth (SK-MEL-2 melanoma) | growth (EKVX NSCLC) | growth (SN12C renal) | growth (UO-31 renal) | growth (TK-10 renal) | growth (ACHN renal) | growth (A498 renal) | growth (CCRF-CEM leukemia) | growth (MOLT-4 leukemia) | growth (U251 CNS) | growth (CAKI-1 renal) |
| --- | --- | --- | --- | --- | --- | --- | --- | --- | --- | --- | --- | --- | --- | --- | --- | --- | --- | --- | --- |
| Cc1cn(-c2nc3c(c(NCc4ccccc4)n2)COCC3)c2cccc(C(N)=O)c12 | 81.9% [0.5 µM] | 63.4% [0.5 µM] | 97.4% [0.5 µM] | 83.8% [0.5 µM] | -20.3% [0.5 µM] (active) | 44.3% [0.5 µM] | 16.3% [0.5 µM] | 96.5% [0.5 µM] | 38.1% [0.5 µM] | 85.9% [0.5 µM] | 30.8% [0.5 µM] | 55% [0.5 µM] | 83.2% [0.5 µM] | 39.5% [0.5 µM] | 85.1% [0.5 µM] | 49.1% [0.5 µM] | 60.6% [0.5 µM] | – | – |
| O=C1C(SCCO)=C(SCCO)C(=O)N1c1ccc(-c2ccccc2)cc1 | -21.6% (active) | 70.2% | 106% | 93.3% | 103% | 62.5% | -45% (active) | -66.7% (active) | -73.5% (active) | 129% | 72.4% | -96.5% (active) | -57.8% (active) | – | 105% | -43.8% (active) | -33.6% (active) | 60.2% | – |
| C=C(C)[C@@H]1C/C=C(\COC(=O)[C@H](OC(C)=O)C(NC(=O)c2ccccc2)c2ccccc2)CC[C@H]2O[C@]2(C)CC/C=C(\C)CC1 (stereo partly drawn) | 89% [5 µM] | 62.8% [5 µM] | 80.2% [5 µM] | 32.1% [5 µM] | 71.4% [5 µM] | – | 72.9% [5 µM] | 77.1% [5 µM] | 76.2% [5 µM] | 64.5% [5 µM] | 82.1% [5 µM] | 51.9% [5 µM] | 85.8% [5 µM] | 86.8% [5 µM] | 84.9% [5 µM] | -89.5% [5 µM] (active) | 17.6% [5 µM] | 71.4% [5 µM] | – |
| CNCCCOc1c(Br)cc(CCNC(=O)/C(Cc2cc(Br)c(OC)c(Br)c2)=N/O)cc1Br | -58.3% (active) | -48.2% (active) | -23% (active) | -40.4% (active) | -90.2% (active) | -47% (active) | -80.1% (active) | -64.2% (active) | -54.7% (active) | 26.3% | -74% (active) | -44.9% (active) | 34.7% | – | 31.9% | -9.15% (active) | -17.4% (active) | -84% (active) | – |
| Oc1ccccc1/C=N/c1ccccn1 | 104% | 114% | 88% | 91.4% | 97% | 106% | 94.4% | 117% | 97.8% | 112% | 116% | 92.1% | – | 106% | 89.5% | 116% | 102% | 99% | 104% |
| CC(C)C(=O)Nc1nc2c(s1)CCCc1ccn(S(=O)(=O)c3ccccc3)c1-2 | 94% | 83.7% | 110% | 85.3% | 93.3% | 87% | 96.9% | 106% | 83.7% | 88.2% | 105% | 77.1% | 83.6% | – | 110% | 87.2% | 78% | 102% | – |
| N#Cc1c(N)nc(Cl)c(C#N)c1C(=O)c1ccccc1 | 18.4% | 18.3% | 31.2% | 37.5% | 23.1% | 36.3% | 12% | 11.6% | 19.4% | 87.8% | 35.7% | 32.4% | 48.6% | – | 108% | 10.2% | 19.7% | 30.1% | – |
| COc1ccc(-c2nn(-c3ccc(NC(=O)Nc4cc(C(F)(F)F)cc(C(F)(F)F)c4)cc3)cc2-c2ccncc2)cc1Cl | 9.81% (active) | 11.7% | 31.5% | 3.33% (active) | 9.61% (active) | 15.6% | 15% | 30.1% | -38.3% (active) | 21.7% | 17.2% | 13.3% | – | 18.5% | 0.688% (active) | 9.25% (active) | 6.78% (active) | 11.8% | 5.4% (active) |
